Shown are actives, neighbours in structure and some others; about 2.2% of the full set was active somewhere.
GC-B act = GC-B (human) receptor activation; P20594; HEK293-GC-B cells, CNP EC30, cGMP TR-FRET; 0% at EC30 CNP, 100% saturating CNP; activation, % at 10 µM; 370,000 compounds, 0.11% hits;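 active means activation at 10 µM reaching about 35% in either raw or pattern-adjusted values, limit read from the data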
ADAM10 inh = inhibits human ADAM10; O14672; recombinant ADAM10, EDANS/DABCYL FRET peptide cleavage, 3 h; inhibition, % at 7 µM; 370,000 compounds, 0.62% hits;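 active means inhibition above a per-campaign cutoff equal to the mean of compounds falling between control-based bounds plus 3 SD, cut at about 20% in these data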;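 further: 0% = DMSO wells while the 100% control is not disclosed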
proKLK7 act = activates the human kallikrein-7 zymogen | AID 652039 | purified proKLK7, EDANS-DABCYL substrate fluorescence; 100% is mature enzyme control, 0% vehicle | P49862 | 370,000 compounds, 0.9% hits | activation, % at 7 µM;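 active means activation above the mean of all tested compounds plus 3 SD, computed per campaign excluding outliers beyond control limits, cut at about 13% in these data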
ADAM17 inh = inhibitors of human ADAM17; recombinant ADAM17, EDANS/DABCYL FRET peptide cleavage; 370,000 compounds, 0.83% hits; P78536; inhibition, % at 6.95 µM;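 active means inhibition above the mean of compounds lying between control limits plus 3 SD, set per campaign, cut at about 8.5% in these data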;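 further: 0% = DMSO-only wells as the low control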
GC-A act = GC-A (human) enzyme activation; AID 1671463; activation, % at 10 µM; 370,000 compounds, 0.14% hits; P16066; HEK293 GC-A cells, cGMP TR-FRET, EC30 ANP; 0% at EC30 ANP, 100% saturating ANP; in the data active means activation above about 40%
ADAM10 confirm = confirmation of inhibitors of human ADAM10; shares compounds with ADAM10 inh; ADAM10 QFRET peptide cleavage, EDANS fluorescence; inhibition, % at 6.95 µM; 2,100 compounds, 1% hits;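 active means inhibition above about 20% chosen separately for each screening run, limit read from the data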;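 further: 0% = DMSO wells and 100% = marimastat wells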
ADAM17 counter = counter-screen for ADAM10 exosite inhibitors: inhibitors of human ADAM17; 2,100 compounds, 0.5% hits; shares compounds with ADAM10 inh; ADAM17 QFRET peptide cleavage, EDANS fluorescence; inhibition, % at 6.95 µM; AID 743214;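 active means mean triplicate inhibition above the solvent-only control wells' mean plus 3 SD, cut at about 12% in these data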;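 further: 0% = DMSO wells and 100% = marimastat wells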
Active calls of the source: *; i = inactive; . = not tested or not shown.

SMILES | GC-B act | ADAM10 inh | proKLK7 act | ADAM17 inh | GC-A act | ADAM10 confirm | ADAM17 counter
O=[N+]([O-])c1cc(-c2ccc(C(=S)N3CCOCC3)o2)ccc1Cl | 2 | -19 | 0 | -10 | 6 | . | .
CC1(C)C=Cc2c(ccc3c2OC[C@H](c2ccc(O)cc2O)C3)O1 | -14 | 28* | 1 | 8 | -5 | 13 | 3
CC(=O)Nc1ccc(-c2ccnc3c2CC(C)(C(=O)Nc2ccc(Cl)c(C(F)(F)F)c2)O3)cc1 (stereo not given) | -7 | 20* | 1 | 5 | -8 | 9 | 3
NC(=O)c1c(N)[nH]c(C(=O)c2ccccc2)c1-c1ccccc1C(F)(F)F | 3 | -17 | . | -7 | -4 | . | .
CCc1ccccc1NC(=O)c1ccc(CN2CCC(Cc3ccccc3)CC2)cc1 | 3 | -3 | 0 | -4 | 5 | . | .
CC(=O)Nc1cccc(C(C)C2=CCCCC2)c1 (stereo not given) | 4 | 4 | 0 | 5 | -4 | . | .
O=C(CSc1nc2ccc(NC(=O)c3ccccc3C(=O)O)cc2s1)Nc1c(Cl)cccc1Cl | 0 | 20* | -1 | 4 | -1 | 0 | 1
CCOc1nc(N2CCOCC2)nc(C)c1[N+](=O)[O-] | 1 | 20* | 0 | 1 | 2 | 1 | 0
COCCN(CCOC)C(=O)c1cc2c(=O)n3ccccc3nc2s1 | 0 | i | 9 | -232 | 6 | . | .
COc1cc(C(=O)NNC(=S)NC(=O)c2ccc3c(c2)OCO3)cc(OC)c1OC | 1 | 22* | 0 | 6 | -2 | 3 | 3
COc1cccc(C(C)(O)c2nc(-c3ccccc3C)cs2)c1 (stereo not given) | -5 | -1 | 0 | 2 | 2 | . | .
Cn1c(NCc2cc(Br)ccc2O)nc2ccccc21 | -13 | 21* | 0 | 5 | -16 | 1 | 0
CCOc1ccc(-n2c(SCC(=O)Nc3ccc(S(=O)(=O)Nc4nccs4)cc3)nnc2-c2ccncc2)cc1 | 1 | 2 | 0 | 2 | -1 | . | .
O=C(OCc1ccccc1)[C@H](Cc1ccccc1)NC(=O)[C@@H]1CC=C[C@@H]2CCN(Cc3ccc(Cl)cc3)C(=O)[C@@H]21 | -2 | 14 | . | 1 | -6 | . | .
COc1ccc(-n2c(SCC(=O)c3ccc4ccccc4c3)nnc2-c2ccccc2)cc1 | -7 | 4 | -1 | 2 | -3 | . | .
Cc1cccc(CCNC(=O)CCc2nc(-c3ccccc3F)no2)c1 | -13 | 20* | 1 | 4 | -1 | 1 | 1
O=C(COc1ccccc1C(=O)O)Nc1ccc(SC(F)F)cc1 | -2 | 3 | 0 | 3 | 6 | . | .
O=C(NCCn1cc(SCc2ccccc2)c2ccccc21)c1c(F)cccc1F | -6 | 24* | 0 | 7 | -8 | 5 | 3
Cc1ccc(-c2cc(-c3ccccc3)nc(Cl)n2)cc1 | -6 | -6 | 0 | -2 | -1 | . | .
COc1ccccc1NS(=O)(=O)c1cccc(NC(=O)Nc2cccc(Cl)c2)c1 | -2 | 31* | 1 | 9 | -24 | 11 | 4
Cc1ccc2c(CN3CCCCC3)cc(=O)oc2c1C | 11 | 0 | 0 | -3 | 7 | . | .
Oc1ccccc1CN(Cc1ccco1)CC(O)COCc1ccc(Cl)cc1 (stereo not given) | -10 | 23* | -1 | 9 | -5 | 3 | 1
COc1cc2c(cc1OC)C(c1ccccc1)N(C(=O)c1ccccc1F)CC2 (stereo not given) | -7 | 21* | 0 | -1 | -25 | 1 | 0
O=S(=O)(Nc1cccc2cccnc12)c1ccc(S(=O)(=O)N2CCCC2)cc1 | 4 | 22* | 0 | 5 | 3 | 3 | 2
N=c1c(C(=O)NCC2CCCO2)cc2c(=O)n3ccccc3nc2n1Cc1ccc(Cl)cc1 (stereo not given) | 19 | i | -5 | i | 25 | . | .
SMILES | GC-B act | ADAM10 inh | proKLK7 act | ADAM17 inh | GC-A act | ADAM10 confirm | ADAM17 counter
C#CCNC(=O)C[C@H]1C[C@@]2(C(=O)OC)C(=C[C@H](C3CCCC3)O[C@@H]2C)N(CCc2ccc(OC)c(OC)c2)C1=O | -7 | 2 | 0 | 1 | -2 | . | .
O=[N+]([O-])c1ccccc1-c1nc(-c2ccc(Br)o2)no1 | -4 | 23* | 0 | 5 | 6 | 1 | 1
CCOC(=O)[C@]12CCCC=C1N(Cc1ccc(OC)cc1)C(=O)[C@@H]2CC(=O)NCc1ccc(C)o1 | 4 | 9 | 0 | 2 | -4 | . | .
O=C(Oc1cccc(NC(=O)c2ccco2)c1)c1ccc(Br)c(S(=O)(=O)N2CCCCC2)c1 | 6 | 28* | 1 | 13* | -1 | 3 | 1
Cc1ccc(NS(=O)(=O)c2ccc(NC(=O)c3cccc(NC(=O)C(C)C)c3)cc2)cc1 | -5 | 24* | 0 | 6 | 7 | 3 | 1
COC(=O)c1cc(NC(=O)Nc2cccc(Cl)c2)ccc1Cl | 1 | 20* | 0 | 8 | -7 | 6 | 1
Cc1nn(-c2ccccc2)c(C)c1N | -2 | 0 | -1 | 0 | -1 | . | .
FC(F)C(F)(F)C(F)(F)C(F)(F)c1cc(-c2ccccc2)n[nH]1 | 0 | 23* | 0 | 6 | 4 | -1 | 1
COc1ccc(C(C(=O)N(C)C2CCCC2)N(Cc2ccc(F)cc2)C(=O)c2cc(C)[nH]n2)cc1OC (stereo not given) | -12 | 3 | 1 | 3 | -1 | . | .
CCc1nc2ccccc2c(C(=O)OCC(=O)Nc2cccc(S(=O)(=O)N3CCOCC3)c2)c1C | 13 | 22* | 1 | 5 | 10 | 3 | 1
FC(F)(F)c1ccc(-c2nc(=S)[nH][nH]2)cc1 | -5 | 25* | 0 | 3 | -2 | 1 | 2
CC(=NNC(=S)N(Cc1ccccn1)Cc1ccccn1)c1cnccn1 | 4 | -15 | 1 | -7 | -1 | . | .
COc1cc(S(=O)(=O)N2CCOCC2)ccc1NC(=O)COC(=O)CC12CC3CC(CC(C3)C1)C2 | 6 | 29* | 0 | 8 | -1 | 2 | 1
Cc1ccc(-c2noc(CN(C(=O)C(c3ccccc3)c3ccccc3)C(C)C)n2)cc1 | 2 | 20* | 0 | 5 | -3 | 2 | 1
CSc1ccc(S(=O)(=O)NCc2ccc(Cl)cc2Cl)cc1 | -1 | 20* | 0 | 2 | -3 | 2 | 0
CCCCNC(=O)C1CCCN1C(=O)Nc1ccc(Cl)cc1 (stereo not given) | -2 | 2 | 0 | 1 | 3 | . | .
COc1ccc(NS(=O)(=O)c2ccc3[nH]c(=O)[nH]c3c2)cc1 | 0 | 4 | 0 | 3 | -3 | . | .
